Shown is part of a subset that was picked to be rich in hits.
ROS inducer: ROS inducers in U2OS cancer cells, primary screen, cell-based, H2DCF-DA fluorescence | U2OS ROS induction | AID 624156, 2012 | 46,000 tested, 2% active | ROS induction (% of piperlongumine), % at 10 µM; in the data active = ROS induction above about 79%, passing the limit was not always enough;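 also: 0% = DMSO vehicle median and 100% = reference compound median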
Numbers without * were called inactive.

SMILES | ROS inducer
CNC[C@@H]1Oc2c(NC(=O)C3CCCCC3)cccc2C(=O)N([C@H](C)CO)C[C@H]1C | -1
Cc1ccc(S[C@]2(C(=O)NCCCN(C)C)CC(=O)N(C3CCCCC3)[C@@H]2c2ccc(CO)cc2I)cc1 | 6
C[C@@H]1CCCCO[C@@H](CN(C)C(=O)C2CCCCC2)[C@@H](C)CN([C@H](C)CO)C(=O)c2cc(NC(=O)CCC(F)(F)F)ccc2O1 | 17
O=C1c2ccccc2NC(c2ccccc2)N1N=C1CCCCCC1 (stereo unspecified) | 96*
COCCOC(=O)N1C(=O)[C@@]2(c3cc(C#CCNC(N)=O)ccc31)[C@H](C(=O)NC[C@H](O)c1ccccc1)[C@H]1C(=O)O[C@H](c3ccccc3)[C@H](c3ccccc3)N1[C@@H]2c1ccc(O)cc1 | 8
COC(=O)[C@]1(CCC(=O)OC(C)(C)C)N=C(c2ccc(OCCCO)cc2)O[C@@H]1c1ccccc1CN=[N+]=[N-] | 74
Cc1ccc(S(=O)(=O)N(C)C[C@@H]2Oc3c(NS(=O)(=O)c4cccs4)cccc3C(=O)N([C@H](C)CO)C[C@@H]2C)cc1 | -8
C[C@@H]1CN([C@H](C)CO)C(=O)Cc2cc(NC(=O)Nc3ccc(F)cc3)ccc2O[C@@H]1CN(C)C(=O)Nc1ccc(F)cc1 | -9
CCC(C)NC(=O)c1cnn2c(C(F)(F)F)cc(-c3ccccc3)nc12 (stereo unspecified) | 129*
COC(=O)COc1cccc(NC(=O)c2ccc(-c3ccccc3)cc2)c1 | 84*
C=C(CO)C(=O)O[C@H]1C[C@H]2C(=C)C[C@H](OC(=O)C(=C)CO)[C@H]3C(=C)C(=O)O[C@@H]3[C@H]2C1=C | 115*
CCc1ccc(NC(=O)C2CCN(C(=O)c3ccc(F)cc3)CC2)cc1 | -6
C[C@@H]1CCCCO[C@H](CN(C)C(=O)Nc2ccc(F)cc2)[C@@H](C)CN([C@H](C)CO)C(=O)c2cc(NS(=O)(=O)c3cccs3)ccc2O1 | 5
Cc1ccc(CSc2nnc(-n3c(=O)c(C#N)cc4c(=O)n5ccccc5nc43)s2)cc1 | 189*
C[C@@H]1CCCCO[C@@H](CN(C)S(=O)(=O)c2ccc(F)cc2)[C@@H](C)CN([C@H](C)CO)C(=O)c2cc(NS(=O)(=O)c3ccc(F)cc3)ccc2O1 | 69
C[C@H](CO)N1C[C@H](C)[C@H](CN(C)C(=O)Nc2ccc3c(c2)OCO3)Oc2ncc(-c3cccc(C(F)(F)F)c3)cc2C1=O | 55
C[C@@H]1CCCCO[C@H](CN(C)CC2CCCCC2)[C@@H](C)CN([C@H](C)CO)C(=O)c2cc(NC(=O)c3ccncc3)ccc2O1 | 0
C[C@@H]1CN([C@@H](C)CO)C(=O)c2cc(NC(=O)Nc3ccc4c(c3)OCO4)ccc2O[C@H]1CN(C)Cc1ccc(Oc2ccccc2)cc1 | 10
C[C@@H]1CCCCO[C@H](CN(C)S(=O)(=O)c2ccccc2)[C@@H](C)CN([C@H](C)CO)C(=O)c2cc(N(C)C)ccc2O1 | 2
O=C(CSc1nc(NCc2ccccc2)c2ccccc2n1)c1ccc(F)cc1 | 35
COc1cc(CO)ccc1OCC(=O)Nc1ccc(C)cc1 | 122*
COc1cc(O)c2c(=O)c(OC)c(-c3ccc(OC)c(OC)c3)oc2c1 | 59
O=C(N/C(=C/c1ccccc1)C(=O)N1CCc2ccccc2C1)c1ccccc1 | 59
COc1cccc(S(=O)(=O)N(C)C[C@@H]2Oc3ncc(C#Cc4ccc(OC)c(OC)c4)cc3C(=O)N([C@H](C)CO)C[C@@H]2C)c1 | 47
Cc1ccc(S(=O)(=O)N(C)C[C@@H]2Oc3c(NC(=O)c4ccc(-c5nccs5)cc4)cccc3C(=O)N([C@H](C)CO)C[C@H]2C)cc1 | -6
SMILES | ROS inducer
Cc1noc(C)c1NC(=O)Nc1ccc2c(c1)CC(=O)N([C@@H](C)CO)C[C@H](C)[C@H](CN(C)Cc1ccc3c(c1)OCO3)O2 | 124*
CCC(Sc1nnc2c3ccccc3n(CC)c2n1)C(=O)NC(C)c1ccccc1 (stereo unspecified) | 18
Cc1cc(C)c(C)c(S(=O)(=O)NCCc2c(C)[nH]c3ccccc23)c1C | 2
Cc1noc(C)c1S(=O)(=O)Nc1cccc2c1O[C@@H](CN(C)S(=O)(=O)c1ccc(Cl)cc1)[C@@H](C)CN([C@H](C)CO)C2=O | 24
C[C@@H]1CCCCO[C@@H](CN(C)C(=O)C2CCCCC2)[C@@H](C)CN([C@H](C)CO)C(=O)c2cc(NS(=O)(=O)c3ccc(Cl)cc3)ccc2O1 | 101*
COc1cccc(CN(C)C[C@H]2OCc3cnnn3CCCC(=O)N([C@@H](C)CO)C[C@H]2C)c1 | 125*
C[C@H]1CN([C@@H](C)CO)C(=O)c2cc(NC(=O)CCCN(C)C)ccc2O[C@H]1CN(C)S(C)(=O)=O | 27
O=c1ccnc(SCc2ccc(Cl)cc2)[nH]1 | 49
COc1cccc(C(=O)Nc2cccc(OCC(=O)O)c2)c1 | -21
COc1ccc(C#Cc2ccc3c(c2)[C@]2(C(=O)N3)[C@H](c3ccc(OCCO)cc3)N3[C@H](c4ccccc4)[C@H](c4ccccc4)OC(=O)[C@H]3[C@@H]2C(=O)N2CCc3cc(OC)c(OC)cc3C2)cc1 | 59
C[C@@H]1CCCCO[C@@H](CN(C)C(=O)NC2CCCCC2)[C@@H](C)CN([C@H](C)CO)C(=O)c2cc(NC(=O)Nc3ccccc3)ccc2O1 | 10
O=C(NCC(O)CO)[C@@]1(CCS(=O)(=O)c2ccccc2)N=C(c2ccc(OCCCO)cc2)O[C@H]1c1ccccc1 (stereo partly specified) | -2
CN(CC(=O)N1CC=C(c2ccccc2)CC1)S(=O)(=O)c1ccc2nc(-c3ccccc3)[nH]c2c1 | 64
COc1ccc(OC)c(NC(=O)CSc2nncc3ccccc23)c1 | -6
C[C@H](CO)N1C[C@H](C)[C@@H](CN(C)CC2CCCCC2)Oc2ccc(NC(=O)Nc3ccc4c(c3)OCO4)cc2C1=O | 36
Cc1ccc(OCCN2CCN(c3cc(C)c(C#N)c4nc5ccccc5n34)CC2)cc1 | 100*
C=CCN1C(=O)[C@]2(O[C@H](CCn3cc([C@H](O)c4ccccc4)nn3)[C@@H]([Si](C)(C)c3ccc(OC)cc3)[C@@H]2C)c2ccccc21 | 24
CC1CCN(S(=O)(=O)c2ccc3nc(-c4cccnc4)cc(C(=O)NCC4CCCO4)c3c2)CC1 (stereo unspecified) | 1
COc1ccc(S(=O)(=O)Nc2ccc3c(c2)CC(=O)N([C@@H](C)CO)C[C@H](C)[C@@H](CN(C)CC2CCCCC2)O3)cc1 | 4
C=CCN1Cc2ccccc2[C@@H]2OC(c3ccc(OCCCO)cc3)=N[C@]2(CC=C)C1=O | 20
Cc1ccc(OCCN2CCN(c3ncnc4scc(-c5ccccc5)c34)CC2)cc1 | 19
OC(COc1ccc(Nc2ccccc2)cc1)COc1ccc(Nc2ccccc2)cc1 | 7
C=CCN1C(=O)[C@@]2(O[C@@H](CCn3cc([C@H](O)c4ccccc4)nn3)[C@H]([Si](C)(C)c3ccc(OC)cc3)[C@H]2C)c2cc(N3CCOC3=O)ccc21 | 63
COC(=O)C1=C(C)NC(C)=C(C(=O)OC)C1c1cc(Br)ccc1OCC(N)=O | -3
Cc1ccc(NC(=O)CSc2nc(C)c(C)c(=O)[nH]2)cc1 | 13
OC1(C(F)(F)F)CC(c2ccc(F)cc2)=NO1 (stereo unspecified) | 2

Screens: PubChem BioAssay, Broad Institute
